Screens (PubChem BioAssay)
Most compounds without a hit are left out; they make up all but 8.2% or so of the library.
KB-V1 cytotox = kills drug-selected multidrug resistant KB-V1 cells; KB-V1 MDR cells viability, CellTiter-Glo, 72 h; Potency, µM (series often up to 46.1 µM), actives largely listed as cytotoxic; 400,000 compounds, 3.4% hits; AID 1347076; note: nearly all actives have a fitted effect of over 60% in size
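Cytotoxicity toward P-gp-expressing KB-V1 cells was determined as loss of CellTiter-Glo luminescence after 72 h at 37 degrees C. Compounds were tested in quantitative HTS format across a concentration range, with curves fitted to normalized data.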
MCF10A rerep = inducers of DNA re-replication in MCF 10A breast cells | MCF 10A DNA re-replication, Hoechst nuclear intensity, 48 h | Potency, µM (doses to about 46.1 µM), actives largely listed as activators | 350,000 compounds, 2.9% hits | AID 624296; note: nearly all actives have a fitted effect of over 50% in size
SW480 rereplic = inducers of DNA re-replication in SW480 colon cancer cells; 340,000 compounds, 1.8% hits; SW480 DNA re-replication, Hoechst DNA content imaging, 48 h; AID 624297; Potency, µM (series often up to 46.1 µM), hits mostly activators; note: nearly all actives have a fitted effect of over 55% in size
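Per well, 250 cells were exposed to pinned compound for 48 hr. Nuclear DNA was visualised with Hoechst (40 min, 37 C) and total object intensity recorded by fluorescence scanning.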
KB-3-1 tox = kills parental KB-3-1 adenocarcinoma cells; 400,000 compounds, 1.4% hits; Potency, µM (titrated, usually from 46.1 µM), actives largely listed as cytotoxic; KB-3-1 viability, CellTiter-Glo ATP luminescence, 72 h; note: nearly all actives have a fitted effect of over 60% in size
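72 h, 37 °C compound treatment of KB-3-1 parental cells; CellTiter-Glo added, 10 min, luminescence read. Data corrected against DMSO-only plates and normalized before curve fitting.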
ELG1 repair inh = inhibitors of ELG1-dependent DNA repair in HEK293T cells; HEK293T ELG1-luciferase reporter, luminescence, 16 h; DNA damage induced by 5-fluorouridine; Potency, µM (highest dose often 46.1 µM), actives largely listed as inhibitors; 330,000 compounds, 2.3% hits; note: nearly all actives have a fitted effect of over 55% in size
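Luminescence from the luciferase reporter, measured 30 min after ONE-Glo reagent at room temperature, was the read-out. Beforehand, 2,000 cells per well were exposed for 16 hr at 37 °C to 5-fluorouridine together with compound or vehicle.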
Of the large screens only hits and unclear results are named; the others gave an inactive call; ! = not confirmed by another sample. Calls come from the whole dose curve; as a rule, active = well fitted curve in the direction sought with a large enough effect; inconclusive = small, poorly fitted or top-dose-only effect, or another doubt; inactive = no such curve, though single readings can be large; an effect the other way counts as inactive or inconclusive.

CCCCNC(=O)c1cnn2c(C)c(Cc3c(C)cc(C)cc3C)c(C)nc12	KB-V1 cytotox inconclusive (no result: MCF10A rerep, SW480 rereplic, ELG1 repair inh)
CCN(CC)c1ccc(NC(=O)CCS(=O)(=O)c2ccc3c(c2)oc(=O)n3C)c(C)c1	none (no result: MCF10A rerep, SW480 rereplic, ELG1 repair inh)
COc1ccc(S(=O)(=O)N2CCC(C(=O)NC3CCCCC3)CC2)cc1OC	SW480 rereplic inconclusive
CCCCCN(C(=O)CCC(=O)OCc1ccccc1F)c1c(N)n(CCCC)c(=O)[nH]c1=O	KB-3-1 tox inconclusive
O=C(CN1C(=O)C2CC=CCC2C1=O)OCC(=O)c1ccc(Cl)c([N+](=O)[O-])c1 (centres undefined)	KB-V1 cytotox inconclusive, MCF10A rerep 23µM, SW480 rereplic inconclusive
CC(NC(=O)Cn1c(=O)oc2cc(S(=O)(=O)NCc3ccccc3)ccc21)c1ccccc1 (centres undefined)	none (no result: MCF10A rerep, SW480 rereplic, ELG1 repair inh)
O=C(NC12CC3CC(CC(C3)C1)C2)c1ccc(-c2ccc(Br)cc2)o1	KB-V1 cytotox inconclusive, MCF10A rerep 21µM, SW480 rereplic inconclusive, ELG1 repair inh inconclusive
O=C(Nc1cnn(Cc2ccc(F)cc2)c1)c1cnccn1	MCF10A rerep inconclusive
O=S(=O)(Nc1nc2ccccc2nc1Nc1ccccc1Br)c1ccccc1	none (no result: MCF10A rerep, SW480 rereplic, ELG1 repair inh)
CN(C)CCC1(C2=CCCC2)CC/C(=C/c2ccc(Cl)cc2)C1=O (centres undefined)	MCF10A rerep inconclusive, SW480 rereplic inconclusive (no result: ELG1 repair inh)
CCn1cc(C(=O)OCC(=O)Nc2cccc(S(=O)(=O)N3CCOCC3)c2)c(=O)c2ccc(C)nc21	KB-V1 cytotox 8.2µM
Cc1ccc2c(Cl)c(C(=O)NCc3cccnc3)sc2c1	KB-V1 cytotox 14.6µM
CCOC(=O)c1[nH]c(C)c(C(=O)NCc2ccc(Cl)cc2)c1C	KB-V1 cytotox 23.1µM, MCF10A rerep inconclusive
COc1ccc(S(=O)(=O)Nc2c(NC3CCCCC3)c3ccccc3oc2=O)cc1	none
COc1cccc(-c2cnc3c(c2)C(=O)N([C@H](C)CO)C[C@@H](C)[C@H](CN(C)C(=O)Nc2ccccc2F)O3)c1	none (no result: MCF10A rerep, SW480 rereplic, ELG1 repair inh)
COc1ccc(NC(=O)c2cccnc2Cl)c(S(=O)(=O)N2CCOCC2)c1	none
CCOC(=O)c1sc(NC(=O)c2cccs2)cc1C	KB-V1 cytotox inconclusive, ELG1 repair inh inconclusive
N#Cc1c(NC(=O)c2ccccc2Cl)n(Cc2ccccc2)c2nc3ccccc3nc12	KB-V1 cytotox inconclusive, MCF10A rerep inconclusive, SW480 rereplic 11µM, KB-3-1 tox inconclusive, ELG1 repair inh 21µM
COc1ccc(C(C)=O)cc1COc1cccnc1[N+](=O)[O-]	KB-V1 cytotox 15µM, MCF10A rerep inconclusive, SW480 rereplic inconclusive, ELG1 repair inh inconclusive
CCCn1c(=O)c(C(=O)Nc2ccccc2)c(O)c2ccccc21	KB-V1 cytotox 23.1µM, KB-3-1 tox inconclusive, ELG1 repair inh inconclusive
CN[C@H]1CC[C@@H](c2ccc(Cl)c(Cl)c2)c2ccccc21	KB-V1 cytotox 21µM!, MCF10A rerep inconclusive, SW480 rereplic inconclusive, KB-3-1 tox inconclusive
CC(=O)Nc1ccc(NC(=O)C2CC(=O)N(c3ccccc3Cl)C2)cc1 (centres undefined)	none
NC(CCC(=O)NC(CS)C(=O)NCC(=O)O)C(=O)O (centres undefined)	SW480 rereplic inconclusive (no result: ELG1 repair inh)
O=C(N/N=C/c1ccccc1O)C(=O)N1CCCCCC1	SW480 rereplic 5.8µM, KB-3-1 tox inconclusive
O=C(NCCC1CCCCN1S(=O)(=O)c1cccs1)C(=O)NCc1ccccc1 (centres undefined)	KB-V1 cytotox 15µM, MCF10A rerep inconclusive, SW480 rereplic inconclusive, KB-3-1 tox inconclusive, ELG1 repair inh inconclusive
O=C(c1ccc(S(=O)(=O)N2CCCCC2)cc1)N1CCN(CCN2C(=O)c3cccc4cccc(c34)C2=O)CC1	KB-V1 cytotox inconclusive, KB-3-1 tox inconclusive, ELG1 repair inh 3.26µM
CC(C)(C)C(c1nc2ccccc2[nH]1)n1c(-c2cc(Cl)cc(Cl)c2)nc2ccccc21 (centres undefined)	KB-V1 cytotox inconclusive (no result: MCF10A rerep, SW480 rereplic, ELG1 repair inh)
Cc1cccc(N2CCN(C(=S)c3ccc([N+](=O)[O-])cc3)CC2)c1	none
Cc1cc(C)nc(NC(=NCCc2c[nH]c3ccccc23)NC(=O)Nc2cccc([N+](=O)[O-])c2)n1	SW480 rereplic inconclusive, ELG1 repair inh 5.17µM
Cc1cc(S(=O)(=O)Nc2nc(CN3CCOCC3)nc3sc4c(c23)CCC4)cc(C)c1C	none
Cc1sc2nc3ccc(N4CCCCC4)nn3c(=O)c2c1C	KB-V1 cytotox 9.2µM, ELG1 repair inh inconclusive
COc1ccccc1C(=O)Nc1ccc(S(=O)(=O)N2CCCC2)cc1	KB-V1 cytotox 18.4µM, ELG1 repair inh inconclusive
CCn1ncc(C2C(C(=O)Nc3ccc(C)cn3)=C(C)NC3=C2C(=O)CCC3)c1C (centres undefined)	KB-V1 cytotox inconclusive
Cc1ccc(CNc2ncnc3nc[nH]c23)cc1	none (no result: MCF10A rerep, SW480 rereplic, ELG1 repair inh)
Cc1ccc2nc(-c3cccc(Cl)c3)c(Cc3ccccc3)n2c1	KB-V1 cytotox 21µM (no result: MCF10A rerep, SW480 rereplic, ELG1 repair inh)
Nc1[nH]c2cc([N+](=O)[O-])ccc2c1-c1ccccn1	KB-V1 cytotox inconclusive, MCF10A rerep inconclusive, SW480 rereplic inconclusive, KB-3-1 tox inconclusive
O=C(Nc1ccc(-c2nnc3n2CCCCC3)cc1)c1cc2ccccc2o1	ELG1 repair inh inconclusive
CSc1nc(N)nc2c1ncn2CC(=O)Nc1ccc(C)c(C)c1	ELG1 repair inh 6.5µM
CCOC(=O)C1(Cc2ccc(Cl)cc2)CCN(C(=O)c2cnc(C)cn2)CC1	none
Cc1c(C(c2ccc(F)cc2)c2c(C)n(C)n(-c3ccccc3)c2=O)c(=O)n(-c2ccccc2)n1C	none
COc1ccc(NC(=O)Cn2c(=O)n(CCc3ccccc3)c(=O)c3c4c(sc32)CCCC4)cc1	none (no result: MCF10A rerep, SW480 rereplic, ELG1 repair inh)
COc1ccc(N2CCN(C(=O)c3ccc(OCc4c(C)noc4C)c(OC)c3)CC2)cc1	KB-V1 cytotox 12µM
COc1cc(CNCc2ccccn2)ccc1OCC(=O)NC1CCCCC1	KB-V1 cytotox 21µM
Cc1nnc(N2CCN(c3ccccc3)CC2)c2c1nnn2Cc1ccc(F)cc1	none (no result: MCF10A rerep, SW480 rereplic, ELG1 repair inh)
CN(C1CCCCC1)S(=O)(=O)c1ccc(NC(=O)CCC(=O)O)cc1	none
O=C(/C=C/c1c(Cl)cccc1Cl)NCCCn1ccnc1	MCF10A rerep 23µM, SW480 rereplic inconclusive (no result: ELG1 repair inh)
CC(C)C[C@@H](CO)N(Cc1ccccc1)S(=O)(=O)N(Cc1ccccc1)[C@H](CO)CC(C)C	KB-V1 cytotox 20.6µM!, MCF10A rerep inconclusive, KB-3-1 tox inconclusive, ELG1 repair inh inconclusive
COc1ccc(CN(C)C(=O)C(Cc2ccccc2)NC(=O)c2ccccc2)cc1F (centres undefined)	KB-V1 cytotox inconclusive, MCF10A rerep inconclusive, SW480 rereplic inconclusive, KB-3-1 tox inconclusive, ELG1 repair inh 14.6µM
CCOC(=O)C1(Cc2ccccc2)CCN(Cc2ccc(C)s2)CC1	KB-V1 cytotox inconclusive, MCF10A rerep inconclusive, ELG1 repair inh inconclusive
NC(=O)C1C(c2ccccc2)=C1c1ccccc1	KB-V1 cytotox 21µM, ELG1 repair inh inconclusive
CCCCn1c(CN2CCN(c3ccccc3)CC2)nc2c1c(=O)n(C)c(=O)n2C	KB-3-1 tox inconclusive, ELG1 repair inh inconclusive
COC(=O)c1nc2nc(C)cc(C(F)(F)F)n2n1	none
